Among the data in PubChem BioAssay AID624045 (National Center for Advancing Translational Sciences (NCATS), 2012) are Potency values, retold here.

Activity calls are given as the source filed them. Calls follow the shape of the dose curve; as a rule, active = well fitted inhibition curve with a large enough effect; inactive = flat fitted curve, though single readings scatter.

The assay concerns the target Dual specificity tyrosine-phosphorylation-regulated kinase 1A (Homo sapiens) (UniProt Q13627). Description: Reaction Biology data for inhibitors of DYRK1A: Probe SAR. To be noted: Reaction Biology DYRK1A kinase assay, 10 uM ATP; series mostly up to 10 µM. The text has this: Alternative splicing of pre-mRNAs plays a major role in the regulation of eukaryotic gene expression. Alternative splicing is now thought to be one of the primary reasons for the complexity of higher organisms leading to an average of three protein isoforms per gene. Aberrant splicing can lead to a number of diseases and is known to play a role in rare genetic diseases such as progeria syndrome. Hutchinson-Gilford Progeria Syndrome (HGPS) is a pediatric premature aging disease caused by a spontaneous mutation in the lamin A/C (LMNA) gene due to a single point mutation in the lamin A gene effecting 1 in 4 million people. To identify both specific splicing modulators of the lamin A gene as well as general splicing modulators, a cell-based HTS assay was developed using a minigene reporter system (AIDs, 1459 & 1487). […] This AID summarizes the characterization of lead compounds in Dyrk1a. NIH Molecular Libraries Probe Production Centers Network [MLPCN] NIH Chemical Genomics Center [NCGC] MLPCN Grant: MH084827 Assay Submitter (PI): Tom Misteli
Compound IC50s were determined at Reaction Biology (http://www.reactionbiology.com) with ten concentration points starting at 10 uM in the assay using a 3-fold dilution series. The control compound staurosporine was also tested in the 10-dose IC50 mode with the same 3-fold serial dilution, again starting at 10 uM. All kinase reactions were performed using 10 uM ATP in the assay. 100% activity was taken from kinase reactions with DMSO alone (the vehicle used for compound stock solutions).
As for `Cc1nc(CN(C)c2ncnc3ccc(-c4ccc5c(c4)OCO5)cc23)cs1`, the Potency was 5.2 nM (active).
The same measure for `COc1cccc(-c2ccnc(NCc3ccc(Cl)cc3)n2)c1`: 6360 nM (active); for `Clc1ccc(Nc2nccc(-c3ccc4c(c3)OCO4)n2)cc1`: 273 nM (active); for `Clc1ccc(CNc2ccnc(-c3ccc4[nH]ncc4c3)n2)cc1Cl`: 2350 nM (active).
For `c1cncc(CNc2ccnc(-c3ccc4[nH]ncc4c3)n2)c1`, the Potency was 349 nM (active).
The same measure for `Clc1cc(Cl)cc(CNc2ncncc2-c2ccc3c(c2)OCO3)c1`: 282 nM (active); for `Clc1ccc(CNc2nccc(-c3ccc4c(c3)OCO4)n2)cc1Cl`: 26.3 nM (active); for `COc1ccc(-c2ccnc(NCc3ccc(Cl)c(Cl)c3)n2)cc1`: 203 nM (active).
Then `Clc1ccc(CNc2ncncc2-c2ccc3c(c2)OCO3)cc1Cl`, with 3450 nM (active); and `Brc1ccc(CNc2nccc(-c3ccc4c(c3)OCO4)n2)cc1Br`, with 79.3 nM (active); and `Cc1c(-c2ccnc(NCc3cccnc3)n2)sc(=O)n1C`, with 29.3 nM (active).
Then `COc1ccc(-c2ccnc(NCc3ccc(Cl)c(Cl)c3)n2)cc1OC`, with “inactive”; and `c1cncc(CNc2nccc(-c3ccc4c(c3)OCO4)n2)c1`, with 7.1 nM (active); and `Brc1cc(Br)cc(CNc2nccc(-c3ccc4c(c3)OCO4)n2)c1`, with 10.7 nM (active).
As for `c1nc(NCC2CCCO2)c2cc(-c3ccc4c(c3)OCO4)ccc2n1` (configuration not stated), the Potency is 24.3 nM (active).
Then `Cc1nc(CN(C)c2ncnc3ccc(-c4ccc5[nH]ncc5c4)cc23)cs1`, with 64.1 nM (active); and `Clc1ccc(CNc2nccc(-c3ccc4[nH]ncc4c3)n2)cc1Cl`, with 128 nM (active); and `c1cncc(CNc2ccnc(-c3ccc4cn[nH]c4c3)n2)c1`, with 1430 nM (active).
The same measure for `O=[N+]([O-])c1cc(Nc2nccc(-c3ccc4c(c3)OCO4)n2)cc(C(F)(F)F)c1`: 24.1 nM (active); for `Clc1ccc(CNc2ccnc(-c3ccc4c(c3)OCO4)n2)cc1Cl`: “inactive”.
Then `Cc1nc(CNc2ncnc3ccc(-c4ccc5c(c4)OCO5)cc23)cs1`, with 33.3 nM (active); and `Clc1ccc(CNc2nccc(-c3ccc4c(c3)OCCO4)n2)cc1Cl`, with 18.2 nM (active).
Consider `c1cc(-c2ccc3c(c2)OCO3)nc(Nc2ccc3c(c2)OCO3)n1`, for which the Potency was 24.9 nM (active).
The same measure for `c1cncc(CNc2ncncc2-c2ccc3c(c2)OCO3)c1`: “inactive”; for `COc1ccc(-c2ccnc(NCc3ccc(Cl)cc3)n2)cc1`: 558 nM (active); for `Clc1ccc(CNc2nccc(-c3ccc4cn[nH]c4c3)n2)cc1Cl`: 169 nM (active).
The same measure for `FC(F)(F)c1cccc(Nc2nccc(-c3ccc4c(c3)OCO4)n2)c1`: 10.4 nM (active).
The same measure for `c1cncc(CNc2nccc(-c3ccc4[nH]ncc4c3)n2)c1`: 60.8 nM (active); for `Cc1c(-c2ccnc(NCc3ccc(Cl)cc3)n2)sc(=O)n1C`: 62.9 nM (active); for `COc1cccc(-c2ccnc(NCc3ccc(Cl)c(Cl)c3)n2)c1`: 4650 nM (active).
Take `Clc1ccc(CNc2ncncc2-c2ccc3c(c2)OCO3)cc1`: the Potency was 4580 nM (active).
With `FC(F)(F)c1cc(Br)cc(Nc2nccc(-c3ccc4c(c3)OCO4)n2)c1`, the Potency was 107 nM (active).
